According to PubChem BioAssay:
Calls of active or inactive are those of the source. No rule for the calls is given here.

Biological target: Pantothenate synthetase (Mycobacterium tuberculosis (strain ATCC 25618 / H37Rv)) (UniProt P9WIL5)
Experiment: Coupled enzyme confirmation of inhibitors against recombinant Mtb PanC (AID 375);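 also: 0% = full reaction with vehicle and 100% = no enzyme background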
Conditions: coupled enzyme assay; at 10 µM, stronger effect = higher value

Pantothenate synthetase (Mycobacterium tuberculosis (strain ATCC 25618 / H37Rv)), sequence (P9WIL5 whole entry, looked up): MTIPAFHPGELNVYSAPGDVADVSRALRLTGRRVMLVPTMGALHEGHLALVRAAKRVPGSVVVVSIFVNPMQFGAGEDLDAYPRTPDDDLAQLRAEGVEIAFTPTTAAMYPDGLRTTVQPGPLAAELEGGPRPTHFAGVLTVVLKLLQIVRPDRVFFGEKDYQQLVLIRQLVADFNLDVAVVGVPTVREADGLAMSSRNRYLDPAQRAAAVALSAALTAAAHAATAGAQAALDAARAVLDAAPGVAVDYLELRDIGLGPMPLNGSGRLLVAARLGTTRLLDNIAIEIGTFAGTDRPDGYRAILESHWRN

Structure (SMILES) | inhibition
Cn1c(=O)c2c(ncn2CC(O)CO)n(C)c1=O (stereo not given) | 0% (inactive)
Clc1ccc2c(c1)C(N1CCNCC1)=Nc1ccccc1O2 | 8% (inactive)
CC(C)(C)NC(=O)CC(CC(=O)O)c1ccccc1 (stereo not given) | 0% (inactive)
O=C(c1c(Cl)nc2sccn12)N(C(=O)c1c(Cl)nc2sccn12)c1ccc(Cl)cn1 | 0% (inactive)
O=C1OC(c2ccc(O)cc2)(c2ccc(O)cc2)c2ccccc21 | 4% (inactive)
CCOC(=O)CNC(=O)CSc1ncnc2c1cnn2Cc1ccccc1 | 0% (inactive)
O=S(=O)(c1ccc2c(c1)nc1n2CCC1)N1CCOCC1 | 0% (inactive)
O=C(Nc1ccc(S(=O)(=O)N2CCCCCC2)cc1)c1ccco1 | 2% (inactive)
CCN(CC)CCCn1c(=S)[nH]c2cc(Cl)ccc2c1=O | 0% (inactive)
CCN1CCN(Cc2nc3c(c(=O)n(C)c(=O)n3C)n2CC(=O)c2ccccc2)CC1 | 2% (inactive)
O=C(CSc1nnc(Cc2ccccc2)n1C1CCCCC1)N1CCOCC1 | 3% (inactive)
CC(C)NCC(O)COc1ccc(CCOCC2CC2)cc1 (stereo not given) | 0% (inactive)
CCc1ccc(N2CC(C(=O)OCC(=O)NC3CCS(=O)(=O)C3)CC2=O)cc1 (stereo not given) | 0% (inactive)
COC(=O)C1=C(C)OC(N)=C(C#N)C1c1c(C)nn(-c2ccccc2)c1Cl (stereo not given) | 0% (inactive)
CCC(CCC(=O)Nc1cccc(C(=O)O)c1)C(=O)O (stereo not given) | 2% (inactive)
CCOc1ccc(N(CC(=O)Nc2cccc(OC)c2)S(=O)(=O)c2c(C)noc2C)cc1 | 11% (inactive)
O=C1CC(c2ccc(S(=O)(=O)N3CCN(c4ccccc4)CC3)cc2)CN1 (stereo not given) | 0% (inactive)
CCOc1ccc(C2C(C#N)=C(N)Oc3cc(C)n(Cc4ccco4)c(=O)c32)cc1OC (stereo not given) | 2% (inactive)
CCC(C)n1ncn(-c2ccc(N3CCN(c4ccc(OCC5COC(Cn6cncn6)(c6ccc(Cl)cc6Cl)O5)cc4)CC3)cc2)c1=O (stereo not given) | 8% (inactive)
CC(=O)Nc1ccc(N=Cc2nc(-c3ccc(C)cc3)oc2O)cc1 | 0% (inactive)

Structure (SMILES) | inhibition
COc1ccc(-n2c(SCC(N)=O)nc3sc4c(c3c2=O)CCN(C)C4)cc1 | 0% (inactive)
CCOC(=O)c1nnc2cc(-c3ccc(Br)cc3)nn2c1C | 0% (inactive)
CC(C)CNc1oc(-c2ccc(F)cc2)nc1C#N | 2% (inactive)
O=C(Cn1nnc(-c2cccs2)n1)OC1CCCCC1 | 4% (inactive)
O=C1CC(Sc2nnc(-c3ccccc3)o2)C(=O)N1c1ccccc1 (stereo not given) | 0% (inactive)
Clc1ccc(Cl)c(-c2nn3c(Cn4cnc5ccccc54)nnc3s2)c1 | 0% (inactive)
CCC(C)C(=O)Nc1nc2c(s1)C(=O)CC(C)(C)C2 (stereo not given) | 10% (inactive)
Cc1c(NC(=O)c2ccc(=O)oc2)c(=O)n(-c2ccccc2)n1C | 6% (inactive)
O=c1oc2ccccc2c(N2CCCCC2)c1CN1CCCCC1 | 0% (inactive)
COc1ccccc1CN1CC(C(=O)NCc2cccnc2)CC1=O (stereo not given) | 2% (inactive)
COc1ccc(-n2ncc3c(NCc4ccccn4)ncnc32)cc1 | 11% (inactive)
CC1(C)CC(=O)C(C#N)=C(NCCCO)C1 | 0% (inactive)
CCCCCC1CC(CC(C)C(=O)Nc2nncs2)C(=O)O1 (stereo not given) | 9% (inactive)
O=C(CS(=O)(=O)c1cn(Cc2ccc(F)cc2)c2ccccc12)N1CCCCC1 | 0% (inactive)
COc1ccccc1C(=O)NCCNC(=O)c1ccco1 | 0% (inactive)
Cc1ccc(C(c2nnnn2CCC(C)C)N2CCN(C)CC2)cc1 (stereo not given) | 2% (inactive)
CCOCCOc1nc2c(c(=O)n(C)c(=O)n2C)n1Cc1ccc(C)cc1 | 0% (inactive)
CCOC(=O)C1=C(CSc2nc(C)cc(C)c2C#N)OC(N)=C(C#N)C1c1cccs1 (stereo not given) | 2% (inactive)
CCn1c(C(Cc2ccccc2)NC(=O)COC)nc2ccccc21 (stereo not given) | 0% (inactive)
Cn1c(=O)c2c(nc(Oc3ccc4c(c3)OCO4)n2Cc2ccc(F)cc2)n(C)c1=O | 0% (inactive)
